According to PubChem BioAssay AID2253 (Southern Research Specialized Biocontainment Screening …, 2010):
About 1,300 (59%) of roughly 2,200 compounds were called active. How the calls were made is not given here. So high a share suggests a set chosen from earlier hits. A selection follows. Entries with a potency or affinity are not part of this list.

Assay: THP-1 cell cytotoxicity, dose response, cytotoxicity control for Salmonella PhoP regulon inhibitors, S. typhimurium screen hits (AID 2253)
Conditions: THP-1 viability, CellTiter-Glo luminescence, 72 h; series mostly up to 50 µM; viability: at the top concentration

| Structure (SMILES) | viability |
| --- | --- |
| Cc1nc(N)sc1Cc1ccc2c(c1)OCO2 | 81.2% (inactive) |
| CCSc1cc(N2CCCC2)nc(-c2cccc(C)c2)n1 | 92.8% (inactive) |
| O=C(CN1C(=O)c2ccccc2C1=O)N1CCN(c2ccccn2)CC1 | 93.9% (inactive) |
| CCN(Cc1ccccc1)C(=O)CN1C(=S)NC(C)(C)CC1C (stereo not drawn) | 105% (inactive) |
| Cc1cccc(NC(=O)c2cc(N3C(=O)CCC3=O)ccc2Cl)n1 | 92.3% (inactive) |
| CN1CCN(S(=O)(=O)c2ccc(-c3ccccc3)cc2)CC1 | 89.2% (inactive) |
| CC1CCN(S(=O)(=O)c2cccc(C(=O)N(C)C3CCS(=O)(=O)C3)c2)CC1 (stereo not drawn) | 92% (inactive) |
| COCCCNc1ccnc2c(Cl)cccc12 | 85.6% (inactive) |
| CC(C)c1ccc(NC(=O)Nc2cc3sccc3n2C)cc1 | 89.7% (inactive) |
| CSc1cccc(NC(=O)c2ccco2)c1 | 91.9% (inactive) |
| COc1ccc(Cl)cc1C(=O)Nc1ccc(NC(=O)c2ccco2)cc1 | 93.1% (inactive) |
| CCC(C)C(NC(=O)OCc1ccccc1)C(=O)OCN1C(=O)c2ccccc2C1=O (stereo not drawn) | 102% (inactive) |
| COc1ccc(C(=O)Nc2cc(C)ccc2NC(=O)COc2ccccc2)cc1 | 81.1% (inactive) |
| COC(=O)CCC(=O)Nc1ccc(OC)cc1 | 101% (inactive) |
| Cc1sc(NC(=O)c2ccco2)c(CN2CCN(c3ccc(F)cc3)CC2)c1C | 89.5% (inactive) |
| CCOC(=O)c1c(C)[nH]c(C)c1C(=O)CSc1ncccn1 | 81.8% (inactive) |
| COc1cc(OC)cc(C(=O)N[C@H](C(=O)OCC(=O)Nc2ccc(C(N)=O)cc2)C(C)C)c1 | 89.5% (inactive) |
| Cc1ccc(-c2nnc(SCC(=O)N3CCCc4ccccc43)n2N)cc1 | 82.7% (inactive) |
| COC(=O)c1sccc1NC(=O)C1C2C=CC(O2)C1C(=O)O (stereo not drawn) | 90.1% (inactive) |
| CN(C)c1nc(N)nc(Cn2ccnc2)n1 | 92.4% (inactive) |
| O=C(Cc1cccs1)N(c1ccccc1)C1C=CS(=O)(=O)C1 (stereo not drawn) | 89.7% (inactive) |
| CC(=O)N(Cc1ccc(Cl)cc1)c1cnccn1 | 96.4% (inactive) |
| CC1(C)CC(=O)C=C(Nc2ccccc2NC(=O)c2cnccn2)C1 | 101% (inactive) |

| Structure (SMILES) | viability |
| --- | --- |
| CCn1cc(C(=O)NCCO)c(=O)c2cc(F)c(N3CCN(C)CC3)cc21 | 85.3% (inactive) |
| COc1ccc(N2C(=O)C3CCCN3C2c2cccc(C)c2)cc1Cl (stereo not drawn) | 92.3% (inactive) |
| Cc1ccc(C(=O)CSc2ncnc3sc4c(c23)CCCC4)cc1 | 95.6% (inactive) |
| CSc1nnc2c3c4c(sc3nc(-n3nc(C)cc3C)n12)COC(C)(C)C4 | 91.8% (inactive) |
| O=C(Nn1c(O)c(C=C2N=c3ccccc3=N2)sc1=S)c1ccc(Cl)cc1 | 93% (inactive) |
| Cc1cc(=O)oc(C)c1C(=O)NCc1cccnc1 | 105% (inactive) |
| S=C(Nc1ccc(Cl)c(Cl)c1)N1CCOCC1 | 85.7% (inactive) |
| Cc1ccc(C)c(C(=O)NCc2ccncc2)c1 | 84% (inactive) |
| COc1ccc(Br)cc1C(=O)NCc1cccnc1 | 94% (inactive) |
| Cc1ccc(NC(=S)NCc2cccnc2)cc1 | 91.9% (inactive) |
| S=C(NCc1cccnc1)Nc1cccc(Cl)c1 | 97.7% (inactive) |
| C=CCSc1nnc(-c2ccc(Cl)cc2Cl)o1 | 80.3% (inactive) |
| CNC(=S)N1CCN(c2c(F)cc3c(=O)c(C(=O)O)cn(C4CC4)c3c2OC)CC1C (stereo not drawn) | 91.2% (inactive) |
| COc1c(N2CCN(C(=S)Nc3ccc(F)cc3)C(C)C2)c(F)cc2c(=O)c(C(=O)O)cn(C3CC3)c12 (stereo not drawn) | 98.2% (inactive) |
| COc1c(N2CCN(C(=S)NC3CC4CCC3C4)C(C)C2)c(F)cc2c(=O)c(C(=O)O)cn(C3CC3)c12 (stereo not drawn) | 102% (inactive) |
| COc1c(N2CCNC(C)C2)c(F)cc2c(=O)c(C(=O)O)cn(C3CC3)c12 (stereo not drawn) | 93.2% (inactive) |
| CC(=O)Nc1c(C#N)c(C(C)(C)C)cn1C | 94.6% (inactive) |
| COc1ccc(N(CC(=O)Nc2ccccc2SC)S(C)(=O)=O)cc1OC | 88.8% (inactive) |
| COc1ccc(S(=O)(=O)N2Cc3ccccc3CC2C(=O)N2CCOCC2)cc1OC (stereo not drawn) | 87.6% (inactive) |
| Cc1ccc(NC2CC(=O)N(Cc3ccccc3)C2=O)cc1 (stereo not drawn) | 83.9% [at 25 µM] (inactive) |
| CCN1C(=O)/C(=C/N2CC(C)CC(C)C2)SC1=S (stereo not drawn) | 91.9% (inactive) |
| CCc1ccc(NC(=O)c2noc3c2CCc2ccccc2-3)cc1 | 103% (inactive) |
| Cc1ccc(N2C(=O)CC(n3ccnc3)C2=O)cc1C (stereo not drawn) | 96.2% (inactive) |

| Structure (SMILES) | viability |
| --- | --- |
| CN(C)CC(=O)Nc1nc(-c2ccccc2)cs1 | 83.1% (inactive) |
| COc1ccc2cc(C)c3nnc(SCC(=O)Nc4nc(-c5ccccc5)cs4)n3c2c1 | 98.8% (inactive) |
| CS(=O)(=O)c1ccc([C@@H](O)[C@@H](CO)NC(=O)C(Cl)Cl)cc1 | 81.8% (inactive) |
| CCOCc1nnc(NC(=O)COC)s1 | 95.1% (inactive) |
| CC(NC(=O)CSc1nc2c(cc1C#N)CN(C)CC2)c1ccccc1 (stereo not drawn) | 88.5% (inactive) |
| COc1cccc(C=NCCNC(=O)c2nonc2N)c1O | 85.4% (inactive) |
| O=C1CCc2cc(S(=O)(=O)N3CCN(c4cccc(Cl)c4)CC3)ccc2N1 | 99.2% (inactive) |
| CCN(CC)c1ccc(/C=C(\C#N)C(=O)NCc2ccco2)cc1 | 96.3% (inactive) |
| CCOC(=O)C1CCCN(S(=O)(=O)c2ccc(Br)c(OC)c2)C1 (stereo not drawn) | 96.5% (inactive) |
| CCn1cc(C(=O)O)c(=O)c2cc(F)c(N3CCN(C(=S)Nc4ccc(OC)cc4)CC3)cc21 | 85.5% (inactive) |
| C/C(Nc1ccc(F)cc1)=C(/C#N)C(N)=O | 103% (inactive) |
| Cc1cc(-c2c(C)n([O-])c(C)c(C)[n+]2=O)ccc1F | 92.8% (inactive) |
| CCC(Sc1ncccc1C(=O)OC(C)C)C(=O)N1CCOCC1 (stereo not drawn) | 96.5% (inactive) |
| Cc1cc(NC(=O)c2cnn3cccnc23)no1 | 93.6% (inactive) |
| CCn1cc(C(=O)NCCCO)c(=O)c2cc(F)c(N3CCN(C)CC3)cc21 | 97.5% (inactive) |
| O=c1[nH]c(CSc2nnc(NCCCN3CCOCC3)s2)nc2cc(Cl)ccc12 | 81.3% (inactive) |
| C=CC#CC[N+]1(CC#Cc2ccccc2)CCOCC1 | 91.7% (inactive) |
| CN1CCCC(OC(=O)c2ccc(Cl)cc2)C1 (stereo not drawn) | 101% (inactive) |
| FC(F)(F)c1cccc(NC(=S)NCCN2CCOCC2)c1 | 89% (inactive) |
| O=C(O)/C=C/C(=O)Nc1cccc(C(F)(F)F)c1 | 91.1% (inactive) |
| c1ccc(-c2nnc(SCCC3OCCCO3)o2)cc1 | 88.8% (inactive) |
| Cc1cc(-c2csc(NC(=O)c3ccc(C#N)cc3)n2)c(C)n1Cc1ccco1 | 90.3% (inactive) |
| Cc1ccc(CNC(=O)C2CCCN(S(=O)(=O)c3c(C)noc3C)C2)cc1 (stereo not drawn) | 92.4% (inactive) |

| Structure (SMILES) | viability |
| --- | --- |
| Cc1cccc(-n2c(N)cc(=O)[nH]c2=S)c1C | 85.5% (inactive) |
| Cc1cc(C)c(NC(=O)c2cn3c4c(c(N5CCN(C)CC5)c(F)cc4c2=O)OCC3C)c(C)c1 (stereo not drawn) | 95.3% (inactive) |
| Cc1ccc(N2C(=O)CC(Nc3ccccc3)C2=O)cc1 (stereo not drawn) | 105% (inactive) |
| CC1(C)CC(=O)C(C(=O)/C=C/NCCc2ccccc2)C(=O)C1 | 99.1% (inactive) |
| COc1cc(C2C(C(=O)c3ccc(C)o3)=C(O)C(=O)N2CCc2ccccc2)ccc1O (stereo not drawn) | 82.5% (inactive) |
| O=c1[nH]c(CN2CCCCC2)nc2ccccc12 | 97.8% (inactive) |
| c1ccc(COc2cccc(CN3CCN(c4ccccn4)CC3)c2)cc1 | 80.1% (inactive) |
| CCCC(=O)c1c[nH]c(C(=O)NCCCN2CCOCC2)c1 | 102% (inactive) |
| CCOc1ccc(S(=O)(=O)NNC(=S)Nc2ccc(Br)cc2)cc1 | 95.5% (inactive) |
| O=C(CSc1nc2ccccc2o1)Nc1ccc(N2CCOCC2)c(Cl)c1 | 80.9% (inactive) |
| O=C(CSc1nc2ccccc2o1)Nc1ccc(N2CCOCC2)cc1 | 96.8% (inactive) |
| CCCCC(=O)NCCNC(=O)c1cc(OCC(F)(F)F)ccc1OCC(F)(F)F | 100% (inactive) |
| COc1ccc(-c2ccc(-c3noc(-c4cccs4)n3)c(OC)n2)cc1 | 106% (inactive) |
| Cc1noc(C)c1CSc1nc2ccccc2nc1NS(=O)(=O)c1ccc(Cl)cc1 | 112% (inactive) |
| Fc1cccc(NCc2cn3ccccc3n2)c1 | 94.1% (inactive) |
| COc1ccc(CN2C(=O)Cc3c2nc(N)c2c(N)nc(N4CCCCC4)c(C#N)c32)cc1 | 84.8% (inactive) |
| CCCCNC(=O)c1cn(CC)c2cc(N3CCN(C)CC3)c(F)cc2c1=O | 113% (inactive) |
| CCCNC(=O)c1cn(CC)c2cc(N3CCN(C)CC3)c(F)cc2c1=O | 92.9% (inactive) |
| CCn1cc(C(=O)O)c(=O)c2cc(F)c(N3CCN(C(=S)NC(=O)c4ccccc4)CC3)cc21 | 99.5% (inactive) |
| CCn1cc(C(=O)O)c(=O)c2cc(F)c(N3CCN(C(=S)NC(=O)c4ccccc4F)CC3)cc21 | 94.8% (inactive) |
| N#C/C=C(/N)c1ccc(Br)cc1 | 89.6% (inactive) |
| Oc1ccccc1-c1nc(/C=C/c2ccccc2)nn1-c1ccccc1 | 81.1% (inactive) |
| CCn1cc(C(=O)O)c(=O)c2cnc(N3CCNCC3)nc21 | 96.9% (inactive) |

| Structure (SMILES) | viability |
| --- | --- |
| N#Cc1c(N)n[nH]c1-c1cc2c([nH]1)CCCC2 | 85.7% (inactive) |
| O=C(CSc1ccc(Cl)cc1)Nc1ccccc1N1CCN(C(=O)c2ccc(Cl)cc2)CC1 | 92.9% (inactive) |
| O=C(CCN1C(=O)C2C3C=CC(C3)C2C1=O)N1CCN(c2cccc(Cl)c2)CC1 (stereo not drawn) | 82.6% (inactive) |
| CN(C(=O)c1cccc(C#N)c1)c1nnc(-c2cnccn2)s1 | 96% (inactive) |
| NC(=O)N1OCC2COc3ccc4ccccc4c3C21 (stereo not drawn) | 96.9% (inactive) |
| COc1c(N2CCN[C@H](C)C2)c(F)cc2c(=O)c(C(=O)O)cn(C3CC3)c12 | 95.7% (inactive) |
| COC(=O)c1sccc1NC(=O)c1csc2c1CCCC2 | 82.9% (inactive) |
| COc1cc(C2Nc3cccc4cccc(c34)N2)cc(OC)c1OC(C)=O | 90% (inactive) |
| CC(=O)Oc1c2occc2cc2ccc(=O)oc12 | 91.6% (inactive) |
| CCOc1ccc2nc(COC(=O)c3ccco3)c(C(C)=O)[n+]([O-])c2c1 | 90.3% (inactive) |
| CC1=CC(C)(C)n2c(O)c(C3=NC(=S)NC3=O)c3cc(OC(=O)c4cccc5ccccc45)cc1c32 | 90.9% (inactive) |
| Cc1nc(-c2ccccn2)sc1C(=O)Nc1ccc(F)cc1F | 91.3% (inactive) |
| COC(=O)c1cn(C(=O)c2cccs2)c2ccccc12 | 84.2% (inactive) |
| Cc1c(NS(=O)(=O)c2ccccc2)c(=O)n(-c2ccccc2)n1C | 103% (inactive) |
| Cc1cc2cc(CNS(=O)(=O)c3ccc4ccccc4c3)ccc2n1C | 93.5% (inactive) |
| C=CCSc1ncnc2sc(C)c(C)c12 | 90.1% (inactive) |
| c1ccn2c(CNc3ncnc4sccc34)nnc2c1 | 97.4% (inactive) |
| N/C(=N\OC(=O)c1cccs1)C1(c2ccc(Cl)cc2Cl)CC1 | 96.5% (inactive) |
| COc1ccc(C(C)=O)c2c(O)cccc12 | 80.5% (inactive) |
| Cc1ccc(C2NNC(=O)C2NC(=O)c2ccccc2)cc1 (stereo not drawn) | 95.8% (inactive) |
| Cc1ccc(S(=O)(=O)NNC(=O)c2ccc(O)cc2)cc1 | 80.1% (inactive) |
